NS1 function inh – influenza NS1 inhibition; Potency, µM (top dose mostly 46.1 µM); 270,000 tested, 0.4% active; calls by dose curve; also: actives are rising curves; nearly all actives have a fitted effect of over 50% in size
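OD600 was taken as the measure of yeast growth restored by compound in an NS1-expressing S. cerevisiae strain. Cells had been washed out of glucose medium and diluted 1:100 into galactose -URA medium, pH 6.0.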
Pf growth 96h – P. falciparum growth inhibition at 96 hours; P. falciparum luciferase reporter growth, 96 h; Potency, µM (doses to about 28.7 µM), most hits filed as inhibitors; 320,000 tested, 6.9% active
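Luminescence readout: decreased luciferase signal marks inhibited growth of reporter-expressing P. falciparum in infected red cells (2% hematocrit, 0.05% parasitemia final), exposed to compound two generations (96 h, 37 C, 5% CO2).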
Pf growth 48h – inhibits P. falciparum growth in the first generation, 48 h; P. falciparum luciferase growth in erythrocytes, 48 h; Potency, µM (titrated, usually from 28.7 µM), usual class: inhibitors; 310,000 tested, 5.9% active
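Read-out is firefly luciferase luminescence from an integrated reporter in P. falciparum, so falling signal marks reduced parasite growth. Infected erythrocytes were at 2% hematocrit and 0.1% parasitemia (final) in Albumax-supplemented RPMI 1640.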
Vaccinia mCherry – vaccinia inhibition (mCherry reporter); Vaccinia virus mCherry reporter infection, fluorescence; Potency, µM (highest dose often 36.5 µM), hits mostly inhibitors; 310,000 tested, 0.63% active; AID 720579; calls by dose curve; tested in A549 cells; also: nearly all actives have a fitted effect of over 35% in size
HCV inh – HCV inhibition; Huh7.5.1 HCVcc-Cre infection, luciferase reporter, 44 h; Potency, µM (highest dose often 41.8 µM), actives largely listed as inhibitors; 340,000 tested, 3.4% active; AID 651820
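Cells (1,000/well) were plated 4 h before compound, then infected with HCVcc-Cre virus (~0.5 moi). After 44 h further culture, infection was read as luciferase luminescence following a 15 min substrate incubation at room temperature.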
Vaccinia Venus – vaccinia inhibition (Venus reporter). Vaccinia virus Venus reporter expression, fluorescence. Potency, µM (series often up to 36.5 µM), actives largely listed as inhibitors. 330,000 tested, 0.46% active. AID 720580; calls by dose curve; tested in A549 cells; also: nearly all actives have a fitted effect of over 30% in size
Numbers stand for hits; [ ] = another dose, or the depositor's remark. Sampled rows, rich in hits. Any-hit rate of the full collection: about 11%. Unless noted, calls follow the shape of the dose curve; as a rule, active = well fitted inhibition curve with a large enough effect; inconclusive = small, poorly fitted or top-dose-only effect, or another doubt; inactive = no such curve, though single readings can be large or run the other way.

Results for CC1(C)Cc2nc3nc(SCC(=O)NCCc4ccccc4)n(-c4ccccc4)c(=O)c3cc2CO1 ?
NS1 function inh: inactive; Pf growth 96h: 4.15µM; Pf growth 48h: inconclusive; HCV inh: inactive

Results for O=C(NNc1ncnc2sccc12)c1ccc(Cl)cc1 ?
NS1 function inh: inactive; Pf growth 96h: inactive; Pf growth 48h: inactive; Vaccinia mCherry: inconclusive; HCV inh: inconclusive; Vaccinia Venus: inactive

How did COc1ccc(/C(C)=N/Nc2cccc(C(=O)O)c2)cc1OC do in these assays?
Pf growth 96h: inactive; Pf growth 48h: inactive; Vaccinia mCherry: inactive; HCV inh: inactive; Vaccinia Venus: inactive

Results for Cc1cc(=O)oc2c(C)c(OC(C)C(=O)Nc3ccc(N4CCC(C)CC4)cc3)ccc12 (configuration not stated) ?
NS1 function inh: inactive; Pf growth 96h: 3.3µM; Pf growth 48h: 7.4µM; HCV inh: inconclusive

What do the screens show for `CC1CCN(c2ccc(NC(=S)NC(=O)c3ccc(-c4cccc([N+](=O)[O-])c4)o3)cc2)CC1`?
NS1 function inh: inactive; Pf growth 48h: 4.7µM; HCV inh: inactive

Results for COc1ccc(C(=O)NCCNc2ccc([N+](=O)[O-])cc2)cc1OC ?
NS1 function inh: inactive; Pf growth 96h: 5.22µM; Pf growth 48h: inactive; Vaccinia mCherry: inactive; HCV inh: inactive; Vaccinia Venus: inactive

How did O=C(CN1C(=O)COc2ccccc21)N1CCc2ccccc2C1 do in these assays?
NS1 function inh: inactive; Pf growth 96h: 10µM; Pf growth 48h: inactive; Vaccinia mCherry: inactive; HCV inh: inactive; Vaccinia Venus: inactive

What do the screens show for `Cc1cccc(NC(=O)CN2CCN(C(=O)C(C)Oc3ccc(C#N)cc3)CC2)c1C` (configuration not stated)?
Pf growth 96h: inconclusive; Pf growth 48h: inactive; HCV inh: inactive

Results for COc1ccc(/C=C(\C#N)C(=O)Nc2cc(S(=O)(=O)N3CCOCC3)ccc2N2CCCC2)cc1 ?
NS1 function inh: inconclusive; Pf growth 96h: inactive; Pf growth 48h: inactive; Vaccinia mCherry: inactive; HCV inh: inactive; Vaccinia Venus: inactive

Results for CN1C(=O)C2(c3ccccc31)N(C)CC(c1ccccn1)C21SC(=S)N(Cc2ccco2)C1=O (configuration not stated) ?
NS1 function inh: inactive; Pf growth 96h: inconclusive; Pf growth 48h: 9.3µM; Vaccinia mCherry: inactive; HCV inh: inconclusive; Vaccinia Venus: inactive

How did COCCOC(=O)c1[nH]c2c(c1C)C(=O)CC(c1ccc(OC)c(OC)c1)C2 (configuration not stated) do in these assays?
NS1 function inh: inactive; Pf growth 96h: inactive; Pf growth 48h: inactive; HCV inh: 10µM

Results for c1ccc2c(c1)nnn2Cn1nnc2ccccc21 ?
Vaccinia mCherry: inactive; Vaccinia Venus: inactive

Results for CCNc1nc(NCC)nc(-n2nc(C)cc2C)n1 ?
NS1 function inh: inactive; Pf growth 96h: 2.08µM; Pf growth 48h: 4.15µM; Vaccinia mCherry: inactive; HCV inh: inconclusive; Vaccinia Venus: inactive

Results for O=C(CCCNS(=O)(=O)c1ccc(Br)cc1)N1CC[C@@]2(O)CCCC[C@H]2C1 ?
NS1 function inh: inactive; Pf growth 96h: inactive; Pf growth 48h: inactive; HCV inh: inactive; Vaccinia Venus: inactive

How did CCCN(C(=O)CSc1nnnn1-c1ccccc1OC)C1CCS(=O)(=O)C1 (configuration not stated) do in these assays?
NS1 function inh: inactive; Pf growth 96h: inactive; Pf growth 48h: inconclusive; Vaccinia mCherry: inactive; HCV inh: inactive; Vaccinia Venus: inactive

How did CCCN(C(=O)Cn1ncc2c(=O)oc3ccccc3c21)c1cccc(C)c1 do in these assays?
NS1 function inh: inactive; Pf growth 96h: inactive; Pf growth 48h: inactive; Vaccinia mCherry: inactive; HCV inh: inactive; Vaccinia Venus: inactive

Results for CCC(C)n1ncn(-c2ccc(N3CCN(c4ccc(OCC5COC(Cn6cncn6)(c6ccc(Cl)cc6Cl)O5)cc4)CC3)cc2)c1=O (configuration not stated) ?
NS1 function inh: inactive; Pf growth 96h: inactive; Pf growth 48h: 3.4µM; Vaccinia mCherry: inactive; HCV inh: inconclusive; Vaccinia Venus: inconclusive

Results for CC(C)Oc1cccc(-c2cc(C(=O)N3CCN(c4ncccn4)CC3)c3ccccc3n2)c1 ?
NS1 function inh: inactive; Pf growth 96h: 9.28µM

What do the screens show for `Cn1c(SCC(=O)Nc2ccc3nc(SCC(=O)N4CCCC4)sc3c2)nnc1-c1ccc(N)cc1`?
NS1 function inh: inactive; Pf growth 96h: 1.3µM; HCV inh: inconclusive; Vaccinia Venus: inactive

Results for CN(CC(=O)NCCc1ccc(S(N)(=O)=O)cc1)Cc1c(F)cccc1Cl ?
NS1 function inh: inactive; Pf growth 96h: inactive; Pf growth 48h: inactive; Vaccinia mCherry: inactive; HCV inh: inactive; Vaccinia Venus: inactive

Results for Cc1ccc(C(=O)N[C@H](C(=O)OCC(=O)NC2CCS(=O)(=O)C2)C(C)C)cc1 (some centres not stated) ?
NS1 function inh: inactive; Pf growth 96h: inactive; Pf growth 48h: inactive; Vaccinia mCherry: inactive; HCV inh: inactive; Vaccinia Venus: inactive

What do the screens show for `Cc1ccccc1NC(=O)c1nc(-c2ccncc2)no1`?
Vaccinia mCherry: inactive; Vaccinia Venus: inactive

How did O=C(NCc1cccnc1)C1CCCN(S(=O)(=O)c2cccc3nsnc23)C1 (configuration not stated) do in these assays?
NS1 function inh: inactive; Pf growth 96h: 10.4µM; Pf growth 48h: inactive; Vaccinia mCherry: inactive; HCV inh: inactive; Vaccinia Venus: inactive

What do the screens show for `COc1ccc(Nc2nnc(SCC(=O)N3CC(=O)Nc4ccccc43)s2)cc1`?
NS1 function inh: inactive; Pf growth 96h: 2.33µM; Pf growth 48h: inconclusive; Vaccinia mCherry: inactive; HCV inh: inactive; Vaccinia Venus: inactive

What do the screens show for `C(=N\n1cnnc1)/c1cccc(Oc2ccccc2)c1`?
NS1 function inh: inactive; Pf growth 48h: inactive; HCV inh: inconclusive

Results for COc1ccc(CCNC(=O)C2CCN(S(=O)(=O)c3cnc[nH]3)CC2)cc1OC ?
NS1 function inh: inactive; Pf growth 96h: inconclusive; Pf growth 48h: inactive; Vaccinia mCherry: inactive; HCV inh: inconclusive; Vaccinia Venus: inactive

What do the screens show for `O=C(Oc1c(Cl)cc(Cl)c2cccnc12)c1cccc([N+](=O)[O-])c1`?
NS1 function inh: inactive; Pf growth 96h: inactive; Pf growth 48h: inconclusive; Vaccinia mCherry: inconclusive; HCV inh: inconclusive; Vaccinia Venus: inconclusive

How did NCCCNc1nc(N)c([N+](=O)[O-])c(NC2CCCCC2)n1 do in these assays?
NS1 function inh: inactive; Pf growth 96h: inconclusive; Pf growth 48h: 2.3µM; Vaccinia mCherry: inconclusive; HCV inh: 13µM; Vaccinia Venus: 3.2µM

How did COc1ccc(-c2[nH]c(-c3ccccc3)nc2SCC(=O)NCc2ccco2)cc1OC do in these assays?
NS1 function inh: inactive; Pf growth 96h: 1.04µM; Vaccinia mCherry: inactive; HCV inh: inconclusive; Vaccinia Venus: inactive

Results for O=C(Nc1cc(Cl)ccc1N1CCOCC1)c1cnccn1 ?
NS1 function inh: inactive; Pf growth 96h: inactive; Pf growth 48h: inactive; Vaccinia mCherry: inactive; HCV inh: inconclusive; Vaccinia Venus: inactive

Results for COc1ccc(C(=O)N/N=C/c2ccc(OC)c(OS(=O)(=O)c3ccccc3)c2)cc1 ?
NS1 function inh: inactive; Pf growth 96h: inconclusive; Pf growth 48h: inconclusive; Vaccinia mCherry: inconclusive; HCV inh: 10µM; Vaccinia Venus: inactive

What do the screens show for `Cc1ccc(-n2nc3c(=O)n(CC(=O)NCCc4ccco4)nc(C)c3c2C)cc1`?
NS1 function inh: inactive; Pf growth 96h: 8.3µM; Pf growth 48h: inactive; HCV inh: inactive

Assay outcomes deposited in PubChem BioAssay by National Center for Advancing Translational Sciences (NCATS).
